The text below walks through data of PubChem BioAssay AID556 (SRMLSC, 2006).

In all, about 65,000 compounds went through this assay and about 320 (0.49%) were called active.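 The calls were made as follows: active = the 320 compounds with the highest percent inhibition in the single-dose primary screen, excluding strongly autofluorescent ones (cut at about 32% in these data); inactive = the rest, inconclusive results apart.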 What follows is part of a selection rich in actives, with near analogues and random picks from the rest.

This assay relates to diphosphomevalonate decarboxylase (Streptococcus pneumoniae D39). The assay can be described thus: S. pneumoniae DPM-DC inhibitors, primary screen, biochemical, PK/LDH-coupled NADH fluorescence (AID 556).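 As to inhibition: kinetic rate of NADH fluorescence loss reporting ADP formed by the decarboxylase; 0% = full reaction rate with carrier and 100% = no-substrate background rate.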 To be noted: purified DPM-DC, at 10 µM.
Where [1] appears, read: stronger effect = higher value unless noted.
The mark [2] stands for this setting: measured here: pilot screen trials, stronger effect = higher value.

In the case of `CCOC(=O)N1CCC(O)(c2cc(C)c(C)cc2C)CC1`, under setting [1], the inhibition (commonly the relative decrease from the control value, in per cent) is 0.5% [measured here: pilot screen trials, stronger effect = higher value] and the result was inactive.

For `O=C(C1=C(O)C(=O)N(c2ncccn2)C1c1cccs1)c1ccco1` (configuration not stated), under setting [1], the inhibition is 1% (inactive).

For `Cc1[nH]c2ccc(S(N)(=O)=O)cc2c1C`, the inhibition result under setting [1] was “inactive”.

For `CCN(CC)c1ccc(C(=O)OCC(=O)c2ccco2)cc1`, the inhibition entry under setting [1] was “inactive”.

For `Cc1ccc(S(=O)(=O)N2CC(=O)Nc3ccccc32)cc1C`, under setting [1], the inhibition entry is “inactive”.

Turning to `Cc1nc(NC(=O)C23CCC(C)(C(=O)O2)C3(C)C)sc1C` (configuration not stated), the inhibition by setting is: (stronger effect = higher value) 6% (inactive); under setting [2], 2%.

Take `Cc1noc(C)c1C(=O)OCC(=O)/C=C1\N(C)c2ccccc2C1(C)C`: the inhibition result under setting [1] was “inactive”.

For the compound `CCOC(=O)CN1CC23C=CC(O2)C(C(=O)Nc2ccc(F)cc2)C3C1=O` (configuration not stated), the inhibition result under setting [1] was “inactive”.

Consider `CCOCCOC(=O)C1=C(C)N(C)C(=O)NC1c1ccccc1F` (configuration not stated), for which the inhibition result under setting [1] is “inactive”.

In the case of `Cc1c(C(=O)NCC2CCCO2)sc2nc(-c3ccccc3)cn12` (configuration not stated), under setting [1], the inhibition is 35% (active).

For the compound `Cc1c(C(=O)N2CC(C)OC(C)C2)sc2nc(-c3ccccc3)cn12` (configuration not stated), the inhibition result under setting [1] was “inactive”.

Consider `Cc1c(C(=O)NCCN2CCOCC2)sc2nc(-c3ccc(F)cc3)cn12`, for which the inhibition under setting [1] is 9% (inactive).

Regarding `C=CCn1c(C2CC(=O)N(c3ccc(C)cc3)C2)nc2ccccc21` (configuration not stated), under setting [1], the inhibition entry was “inactive”.

As to `O=C(CSc1nc2cc3c(cc2c(=O)n1CCC1=CCCCC1)OCO3)NCc1ccco1`, the inhibition result under setting [1] was “inactive”.

As to `CCNS(=O)(=O)c1ccc(NC(=O)Nc2cccc(C(F)(F)F)c2)cc1`, under setting [1], the inhibition entry was “inactive”.

For `CCCCOc1ccc(C(C)(O)CCN2CCOCC2)cc1` (configuration not stated), under setting [1], the inhibition entry was “inactive”.

Consider `CC1(C)Oc2ccc(C(=O)N3CCOCC3)cc2N(CC(=O)Nc2ccccc2)C1=O`, for which the inhibition entry under setting [1] was “inactive”.

With `CCCCNc1nc2ccccc2nc1NS(=O)(=O)c1cccs1`, under setting [1], the inhibition was 2% (inactive).

As to `Cc1ccc(CN2C(=O)CCC2C(=O)NCCCN2CCCCC2C)cc1` (configuration not stated), the inhibition entry under setting [1] was “inactive”.

For `Cn1c(SCc2nc3ccccc3s2)nnc1-c1ccc2c(c1)OCO2`, the inhibition result under setting [1] is “inactive”.

Turning to `Cc1cccc(N2CCN(C(=O)C3CCN(S(=O)(=O)c4cnc[nH]4)CC3)CC2)c1C`, the inhibition entry under setting [1] was “inactive”.

In the case of `CCCCCCOC(=O)NCC(O)c1ccccc1` (configuration not stated), the inhibition result under setting [1] was “inactive”.

In the case of `Cc1nc(NCCN)c(C#N)c2c1COC(C)(C)C2`, under setting [1], the inhibition was 32% (active).

With `Cc1nc(NCc2ccccc2)c(C(N)=O)c2c1COC(C)(C)C2`, the inhibition under setting [1] was 24% (inactive).

Take `Cc1ccc(S(=O)(=O)NCCN2CCOCC2)cc1C`: the inhibition is 80% (active) (stronger effect = higher value) and 0% under setting [2].

As to `Cc1cc(C)c(S(=O)(=O)NCCCN2CCOCC2)cc1Br`, the inhibition entry under setting [1] was “inactive”.

Take `Cn1c(=O)c(=O)n(C)c2cc(S(=O)(=O)NCCc3ccccc3)ccc21`: the inhibition entry under setting [1] was “inactive”.

Regarding `COCCNC(=O)CN1C(=O)CSc2ncccc21`, under setting [1], the inhibition was 0% [measured here: pilot screen trials, stronger effect = higher value] and the call was inactive.
